# Experimental data published in PubChem BioAssay AID1460 (National Center for Advancing Translational Sciences (NCATS), 2008).
# In all, about 270,000 compounds went through this assay and about 5,800 (2.1%) were called active. About 16% were inconclusive and are not listed. The call rests on the fitted dose curve; in most records, active means well fitted inhibition curve with a large enough effect; inconclusive means small, poorly fitted or top-dose-only effect; inactive means flat fitted curve, though single readings scatter. This excerpt belongs to a sample that is enriched for actives.
# Target: Microtubule-associated protein tau (Homo sapiens) (UniProt P10636)
# Assay: qHTS for Inhibitors of Tau Fibril Formation, Thioflavin T Binding; further: nearly all actives have a fitted effect of over 55% in size
# Conditions: recombinant tau K18 P301L (four-repeat tau fragment), heparin-induced fibrillization, ThT fluorescence; series mostly up to 57.4 µM; activity, negative = inhibition: at the top concentration
# From the text: NIH Molecular Libraries Probe Production Network [MLPCN]
# NIH Chemical Genomics Center [NCGC]
# Assay Provider: Carlo Ballatore, University of Pennsylvania
# The microtubule-associated protein tau is an abundant protein in the axons of neurons that stabilizes microtubules. With its ability to modulate microtubule dynamics, tau contributes directly or indirectly, to key structural and regulatory cellular functions. Particularly important is the influence tau exerts on axonal transport, which allows signaling molecules, trophic factors and other essential cellular constituents to travel along the axons. Under pathological conditions, tau becomes sequestered into insoluble aggregates called neurofibrillary tangles. This phenomenon is believed to have pathological consequences by promoting axonal transport deficits that ultimately lead to synaptic dysfunction and neuronal loss. To identify inhibitors of tau aggregation, a heparin-induced tau fibril formation assay was used that employed a recombinantly expressed fragment of tau, K18 (Q242-E372), bearing a P301L mutation (Gustke et al. 1994; Hong et al. 1998). This assay monitors tau fibrillization by Thioflavin T (ThT) fluorescence.
# Gustke, N., B. Trinczek, et al. (1994). "Domains of tau protein and interactions with microtubules." Biochemistry 33(32): 9511-22.
# Hong, M., V. Zhukareva, et al. (1998).
# Li, W. and V. M. Lee (2006).
# von Bergen, M., S. Barghorn, et al. (2001). "Mutations of tau protein in frontotemporal dementia promote aggregation of paired helical filaments by enhancing local beta-structure." J Biol Chem 276(51): 48165-74.
# NCGC Assay Protocol Summary:
# For screening, 2 uL/well human K18 P301L (15 uM unlabeled and 0.24 uM Alexa 594-labeled tau, final concentrations) in reagent buffer (100 mM sodium acetate pH 7) was dispensed into black solid 1536-well plates (Grenier) using a solenoid-based dispenser. Following transfer of 23 nL compound or DMSO vehicle by a pin tool, 2 uL/well heparin (20 uM final concentration) in reagent buffer was added and the plate centrifuged 15 s at 1000 RPM. Plates were incubated 6 hr at 37 C and then 1 uL/well ThT (30 uM final concentration) was added. After a 1 hr ambient incubation, the plates were read by an Envision (Perkin Elmer) to monitor ThT fluorescence (450/8 nm excitation and 510/23 nm emission).
# Keywords: NIH Roadmap, MLPCN, MLI, MLSMR, NCGC, qHTS, tau, tauopathies, Alzheimer's disease, fibril, neurodegeneration, aggregation
# On the % scale 0 is the no-effect control and ±100 the full control effect; potency means the concentration at half of the fitted maximal effect.
# Sequence of Microtubule-associated protein tau (Homo sapiens) (P10636 561-689 P618L limits assumed): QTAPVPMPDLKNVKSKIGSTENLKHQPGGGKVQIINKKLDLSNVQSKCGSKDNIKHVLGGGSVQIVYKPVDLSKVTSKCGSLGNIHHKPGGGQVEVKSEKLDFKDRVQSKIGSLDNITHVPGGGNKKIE
Compound,"activity, negative = inhibition",Potency
COc1ccc(C(=O)Nc2nc(-c3ccc(S(=O)(=O)N4CCOCC4)cc3)cs2)cc1,-6.13% (inactive),
C=CCOc1ccc(/C=N/NC(=O)C(C)Sc2ccccn2)cc1OCC (configuration not stated),-0.608% (inactive),
CN(C)c1ccc(/C=N/NC(=O)c2ccc(Cn3cc(Br)cn3)o2)cc1,,12.6 µM (active)
COc1cccc(-c2cc(C(=O)Nc3ccc(C)cc3)[nH]n2)c1,16.5% (inactive),
Cc1ccc(NC(=O)Cc2ccc(NC(=O)N3CCCCc4ccccc43)cc2)cc1,0.89% (inactive),
CC(C)NC(=O)C(=O)N/N=C/c1ccco1,-18.5% (inactive),
Cc1ccc(-c2nc3cccc(C)n3c2Nc2ccc3c(c2)OCCO3)cc1,-16.2% (inactive),
Nc1ccc(N=Nc2ccccc2Cl)c(N)n1,,2 µM (active)
CCS(=O)(=O)N1CCC(n2c(C)nc3cccnc32)CC1,-1.27% (inactive),
CCOC(=O)c1ccc(NC(=O)Cn2cc(S(=O)(=O)Cc3ccccc3F)c3ccccc32)cc1,1.94% (inactive),
Nc1[nH][nH]c(=O)c1N=Nc1ccc2c(c1)OCO2,,11.2 µM (active)
Cc1ccc(Nc2ccc(C(N)=O)cc2[N+](=O)[O-])cc1,-3.36% (inactive),
COc1ccc(OC)c(-c2nc(C(N)=O)c3c(n2)n(-c2ccc4c(c2)OCO4)c(=O)n3C)c1,-10.3% (inactive),
CN(C)c1ccc(/C=C/C(=O)c2ccc(O)cc2)cc1[N+](=O)[O-],,4.47 µM (active)
Cc1ccc(Cl)cc1NC(=O)CCC(=O)N1CC(C)Sc2ccccc21 (configuration not stated),-16.2% (inactive),
CCOC(=O)c1cccc(NC(=O)c2cc(S(=O)(=O)N3CCCC(C)C3)cn2C)c1 (configuration not stated),3.72% (inactive),
Cc1ccc(C)c(NC(CC(=O)c2ccccc2)C(=O)OCC(=O)c2cccs2)c1 (configuration not stated),-13.7% (inactive),
Cc1ccc(-c2csc(NC(=O)c3cnccn3)n2)cc1C,-7.61% (inactive),
C=CS(=O)c1sc(Cl)c(N2CCOCC2)c1[N+](=O)[O-] (configuration not stated),,8.91 µM (active)
S=C(NCCc1ccccc1)N1CCCCC1,-8.68% (inactive),
O=C(NCC(c1cccnc1)N1CCc2ccccc21)c1cccc(C(F)(F)F)c1 (configuration not stated),-1.15% (inactive),
COCC(C)NS(=O)(=O)c1ccc(N2CCCCS2(=O)=O)cc1 (configuration not stated),6.23% (inactive),
Cc1oc2ncnc(N3CCOCC3)c2c1C(=O)NCCc1ccccc1,4.33% (inactive),
Cc1ccc(N2C(=O)C3C(c4ccccc4)(C2=O)C3(c2ccccc2)c2ccccc2)cc1 (configuration not stated),4.8% (inactive),
CCOC(=O)c1sc(NC(=O)COc2ncnc3ccccc23)c(C(=O)OCC)c1C,13.3% (inactive),
Cc1c(-c2nsc(NC(=O)c3cccc(Cl)c3)n2)nnn1-c1ccccc1C(F)(F)F,10.2% (inactive),

Compound,"activity, negative = inhibition",Potency
Cc1cccc(-c2nc(SCC(=O)Nc3cc(C)on3)c3c(=O)n(C)c(=O)n(C)c3n2)c1,-3.19% (inactive),
CCN1CCN(c2cc(C)c3cc(NC(=O)c4cc(Cl)ccc4OC)ccc3n2)CC1,,14.1 µM (active)
CCCNC(=O)C1CCN(c2nc3ccc(C)cc3[nH]2)CC1,-0.761% (inactive),
Cc1cccn2c(=O)c(/C=C3\SC(=S)N(CC(C)C)C3=O)c(NCCCOC(C)C)nc12,-13.2% (inactive),
CCN(CC)C(=O)CSC(Nc1cccc(F)c1)=C(C#N)C#N,,28.2 µM (active)
OCCN1CCN(C(=S)c2ccc(-c3ccccc3)cc2)CC1,-13.5% (inactive),
CC1CCN(S(=O)(=O)c2ccc3c(ccn3CCC(=O)NCc3ccc(N(C)C)cc3)c2)CC1,-18.4% (inactive),
CC(C)CNc1ncnc2c1nnn2C,-0.799% (inactive),
O=C(Nc1ccc(S(=O)(=O)N2CCC(c3nc4ccccc4s3)CC2)cc1)c1ccccc1F,2.61% (inactive),
CCOC(=O)c1c(NC(=O)c2ccc(S(=O)(=O)N3CCCC(C)C3)cc2)sc2c1CCN(C(C)C)C2 (configuration not stated),-15.9% (inactive),
CCc1ccc(N(CC)C(=O)CCn2cnc3onc(-c4ccc(F)cc4)c3c2=O)cc1,-16.1% (inactive),
Oc1ccc(-c2csc(Nc3cccnc3)n2)cc1,,15.8 µM (active)
COc1ccc(Cl)cc1NC(=O)CCn1c(=O)c2cccn2c2ccccc21,-13.7% (inactive),
O=c1cc(-c2ccccc2)nc(N2CCCCC2)[nH]1,0.526% (inactive),
Cc1nc2c(-c3ccccc3)c(C)nn2c(C)c1CCC(=O)NCCc1ccccc1,-8.23% (inactive),
Cc1cc(OC(C)C(=O)Nc2sc3c(c2C(N)=O)CCCC3)ccc1Cl (configuration not stated),-10.9% (inactive),
COc1ccccc1-c1nnc(SCC(N)=O)o1,7.71% (inactive),
Cc1nnc(SCc2cc(=O)c3cc(F)ccc3[nH]2)n1C,-1.18% (inactive),
Cc1ccc(CCNC(=O)c2nnc(Cc3cccc(F)c3)o2)cc1,-13.6% (inactive),
CCc1ccc(NC(=O)CCS(=O)(=O)c2cc3c(cc2Cl)NC(=O)CO3)cc1,1.33% (inactive),
CCCN(CCC)C(=O)C1CCCN(c2ncnc3c2nc2n3CCCCC2)C1 (configuration not stated),-2.59% (inactive),
CCc1nnc(NC(=O)/C=C/c2ccc(C)o2)s1,-4.8% (inactive),
O=c1c(O)c(Br)ccc2c(Br)c(O)c(O)c(O)c12,,3.55 µM (active)
Cc1ccc(Nc2c(-c3ccc(C)s3)nc3ccccn23)cc1,-17.4% (inactive),
Cc1ccc(C(=O)NCCNC(=O)c2ccccc2)cc1,-12.8% (inactive),
CC(Nc1ccc(-c2nc(-c3ccco3)no2)cc1[N+](=O)[O-])c1ccccc1 (configuration not stated),-14.2% (inactive),

Compound,"activity, negative = inhibition",Potency
CCS(=O)(=O)N1CCc2cc(C(=O)NCc3ccc(OC)cc3)ccc21,-4.87% (inactive),
Fc1ccccc1Oc1ncnc2c1oc1ccccc12,0.723% (inactive),
O=c1[nH]n2c(=O)c3c([nH]c2c1N=Nc1ccccc1)CCC3,,3.16 µM (active)
Clc1cccc(-n2ncc3c(NCCc4ccccc4)ncnc32)c1,-9.03% (inactive),
Cc1ccc(NC(=O)c2c(NC(=O)CCC(=O)O)sc3c2CCCCC3)cc1,,25.1 µM (active)
Cc1c(NC(=O)CCC2CCCCC2)cc(C(=O)N2CCOCC2)cc1[N+](=O)[O-],-8.07% (inactive),
Cc1ccc(-n2nc(C)c3c(C)cc(=O)n(CC(=O)Nc4ccc(C(C)C)cc4)c32)cc1,20.4% (inactive),
CC(=O)c1ccc(NC(=O)c2nc(-c3ccc(C)cc3)n3c2CCCCC3)cc1,-9.51% (inactive),
CC(C)OCCCn1c(SCC(=O)c2ccccc2)nc2c(sc3ccccc32)c1=O,-3.27% (inactive),
Cc1cccc(C(=O)NNC(=O)c2cccc([N+](=O)[O-])c2)c1,-1.12% (inactive),
Cc1ccc(N=Nc2c(C)[nH]n(-c3ccccc3)c2=O)cc1,0.0892% (inactive),
CCc1ccc(S(=O)(=O)c2nnn3c2nc(N2CCN(CC)CC2)c2sccc23)cc1,-2.76% (inactive),
Cc1ccc(-n2ncc(C(=O)N(C)Cc3ccccc3)c2-n2cccc2)cc1,-13.8% (inactive),
Cc1ccc2c(c1)N(CC(=O)NCCCN1CCCCC1)C(=O)c1cccnc1O2,5.5% (inactive),
O=C(CCC(=O)c1cccs1)NCc1ccccc1,0.274% (inactive),
Cc1ccc(S(=O)(=O)c2ccc(Oc3ccccc3)cc2)cc1,-5.65% (inactive),
CCOC(=O)c1cnc2[nH]c3ccccc3n2c1=O,6.45% (inactive),
CCOc1ccc(C(c2c(C)[nH][nH]c2=O)c2c(C)[nH][nH]c2=O)cc1OCC,-16.1% (inactive),
Oc1ccccc1N1CCN(C(=S)NCc2ccccc2)CC1,-17.4% (inactive),
Cc1ccc(-c2nnc(SCc3ccccc3C)o2)cc1,-7.49% (inactive),
COc1cc(Cl)c(NC(=O)CC(C)S(=O)(=O)c2cc3c(cc2C)NC(=O)CO3)c(OC)c1 (configuration not stated),2.57% (inactive),
CC(=O)c1ccc(NC(=O)CSc2nc(-c3ccccc3F)nc3c2c(=O)n(C)c(=O)n3C)cc1,-4.07% (inactive),
O=C(N/N=C/c1ccc([N+](=O)[O-])cc1)c1c[nH]c2ccccc12,,2.82 µM (active)
O=C(NC(Cc1c[nH]c2ccccc12)C(=O)N/N=C/c1ccc(Br)cc1)c1cccs1 (configuration not stated),1.42% (inactive),
CC1CCCCN1CCCNC(=O)Cn1ncc2c([nH]c3ccccc32)c1=O (configuration not stated),-18.3% (inactive),
COc1ccc(OC)c(NC(=O)CSC2=Nc3ccccc3C3=NC(CC(=O)NCCc4ccccc4)C(=O)N23)c1 (configuration not stated),-3.76% (inactive),

Compound,"activity, negative = inhibition",Potency
Cc1ccccc1CN1CCC(CNC(=O)c2cc3ccc4cccnc4c3[nH]2)CC1,3.15% (inactive),
Cc1cccc(COc2ccccc2/C=N/Nc2ccc([N+](=O)[O-])cc2)c1,,3.16 µM (active)
O=c1cc(CSc2ncn[nH]2)[nH]c2ccc(F)cc12,-1.06% (inactive),
CNc1ccc(-c2nc(-c3ccco3)no2)cc1[N+](=O)[O-],3.41% (inactive),
CC1CCC(NS(=O)(=O)c2ccc3c(c2)n(C)c(=O)c(=O)n3C)CC1 (configuration not stated),-10.1% (inactive),
O=C(NC1CCCCC1)c1cc([N+](=O)[O-])ccc1N1CCOCC1,-5.97% (inactive),
COC(=O)CSc1nc(C)c2ccc(OC)cc2n1,-5.41% (inactive),
CCc1ccc(NC(=O)CN2C(=O)CCSc3ccc(S(=O)(=O)N4CCCC4)cc32)cc1,8.06% (inactive),
CC(C)c1ccc(NS(=O)(=O)c2ccc3[nH]cc(C(=O)NC4CCCC4)c(=O)c3c2)cc1,9.63% (inactive),
Cc1ccc(-c2csc(SCC(=O)Nc3cc(C)on3)n2)cc1,-1.99% (inactive),
CC(C)CC(=O)NCC(c1ccc2c(c1)OCO2)N1CCN(c2ccc(F)cc2)CC1 (configuration not stated),-1.35% (inactive),
COc1ccc(NC(=O)CSc2nccn2C2CCCC2)cc1OC,-1.2% (inactive),
O=C(N/N=C/c1ccc(Cl)cc1)c1nc2ccc([N+](=O)[O-])cc2c(=O)[nH]1,,15.8 µM (active)
CCOC(=O)c1c(NC(=O)CCC(=O)NCc2ccco2)sc2c1CCCC2,-11.9% (inactive),
OCCC1CN(Cc2ccccc2-c2ccco2)CCN1Cc1ccsc1 (configuration not stated),-0.703% (inactive),
O=C(Cc1ccccc1)Nc1sc2c(c1C(=O)Nc1ccc(Br)cc1)CCC2,-1.03% (inactive),
CC(=O)N1c2ccc(S(=O)(=O)N3CCCCCC3)cc2CC1C(=O)NCc1ccccc1C (configuration not stated),-5.53% (inactive),
Cc1cc(-c2n[nH]c(=S)n2/N=C/C(Br)=C/c2ccccc2)n[nH]1,,12.6 µM (active)
O=C(Nc1ccccc1)/C(=C/c1ccc([N+](=O)[O-])cc1)NC(=O)c1ccccc1,-6.58% (inactive),
O=C(CN1C(=O)CCn2nc(-c3ccccc3)cc21)NCc1ccccc1,-0.0678% (inactive),
Cc1c(C=O)n(C)n(-c2ccccc2)c1=O,0.926% (inactive),
CC(C)c1ccc(C2CC(=O)N3CN(C4CCCCC4)CSC3=C2C#N)cc1 (configuration not stated),,22.4 µM (active)
O=C(CCc1nc(CN2CCN(S(=O)(=O)c3ccc(Cl)cc3)CC2)no1)N1CCCCC1,-2.38% (inactive),
COc1ccc(Cn2ccn(CC(=O)Nc3cc(C)ccc3C)c(=O)c2=O)cc1,-16.1% (inactive),
